# Data: PubChem BioAssay (NCI)
# Several values for one entry are separate records, joined by “and”; a condition that tells them apart may be missing. Equal values may be shown once. The panel holds about 79,000 compounds, 15% with a hit somewhere; the sample as a whole holds those more often. Unmarked numbers belong to inactive results. Activity calls are given as the source filed them. No stated cut-off is given here; in the data, active means growth inhibition above about 70%; inactive means the rest.
# Assay: NCI Yeast Anticancer Drug Screen. Data for the rad50 strain (AID 155);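 further: 0% = growth of vehicle-only cultures of the same strain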
# Settings: S. cerevisiae rad50 strain growth inhibition; at 5.0 µM (retest, dose inferred, filed as 0.5); active compounds read high
# Outline: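 Genetically altered yeast (DNA repair pathway); compound treatment; growth inhibition vs vehicle ctrl.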
row,Compound,growth inhibition
1,C[N+]1=C(/C=C\c2ccc(O)c3ccccc23)C(C)(C)c2ccccc21,-2%
2,Nc1ccc(O)c2ccccc12,19%
3,O=C1CCC(Cc2ccc(C(F)(F)F)cc2)C(=O)N1 (configuration not stated),-3%
4,CCCCCCCCN(CCCCCCCC)Cc1ccc(Br)cc1,98% (active)
5,NC(N)=Nc1ccc(Cc2ccc(N=C(N)N)cc2)cc1,0%
6,CC(C)N(CC(=O)c1ccc2cc(Cl)c3ccccc3c2c1)C(C)C,20%
7,Cc1c(N2CCCC2)cc2c(c1NC(=O)c1ccccc1Cl)C(C)(C)CC2(C)C,11%
8,CC(C)(C)OC(=O)c1ccc(NCC2=C(Br)C(=O)C=CC2=O)cc1,18%
9,CCS(=O)(=O)c1ccc(NC(=O)OC2CCCCCCC2)cc1,5%
10,Cc1cc2c(c3c1C(=O)CC3)C(C)(C)CC2(C)C,1%
11,O=C(O)/C=C\c1cc2ccccc2c2ccccc12,13%
12,CC[N+](C)(CC)CCC[n+]1c(-c2ccccc2)c2cc(N)ccc2c2ccc(N)cc21,60%
13,Cn1nc2c(c(Cl)c1=O)Nc1ccccc1O2,-32%
14,O=S(=O)(Nc1ccc(Cl)cc1)c1ccccc1,-3%
15,N#CCC(=O)N/N=C(/CC1(O)C(=O)Nc2c(Cl)cc(Cl)cc21)c1ccccc1 (configuration not stated),2%
16,CCCCOC(=O)c1cnc[nH]c1=O,3%
17,N#Cc1ccccc1[N+](=O)[O-],16%
18,CCCCOC(=O)c1ccc(O)c(OC)c1,3%

# Same assay, conditions: S. cerevisiae rad50 strain growth inhibition; at 50.0 µM (retest, dose inferred, filed as 5.0); active compounds read high
row,Compound,growth inhibition
1,C[N+]1=C(/C=C\c2ccc(O)c3ccccc23)C(C)(C)c2ccccc21,82% (active)
2,Nc1ccc(O)c2ccccc12,80% (active)
3,O=C1CCC(Cc2ccc(C(F)(F)F)cc2)C(=O)N1 (configuration not stated),7%
4,CCCCCCCCN(CCCCCCCC)Cc1ccc(Br)cc1,99% (active)
5,NC(N)=Nc1ccc(Cc2ccc(N=C(N)N)cc2)cc1,-3%
6,CC(C)N(CC(=O)c1ccc2cc(Cl)c3ccccc3c2c1)C(C)C,97% (active)
7,Cc1c(N2CCCC2)cc2c(c1NC(=O)c1ccccc1Cl)C(C)(C)CC2(C)C,95% (active)
8,CC(C)(C)OC(=O)c1ccc(NCC2=C(Br)C(=O)C=CC2=O)cc1,98% (active)
9,CCS(=O)(=O)c1ccc(NC(=O)OC2CCCCCCC2)cc1,89% (active)
10,Cc1cc2c(c3c1C(=O)CC3)C(C)(C)CC2(C)C,77% (active)
11,O=C(O)/C=C\c1cc2ccccc2c2ccccc12,98% (active)
12,CC[N+](C)(CC)CCC[n+]1c(-c2ccccc2)c2cc(N)ccc2c2ccc(N)cc21,90% (active)
13,Cn1nc2c(c(Cl)c1=O)Nc1ccccc1O2,-16%
14,O=S(=O)(Nc1ccc(Cl)cc1)c1ccccc1,50%
15,N#CCC(=O)N/N=C(/CC1(O)C(=O)Nc2c(Cl)cc(Cl)cc21)c1ccccc1 (configuration not stated),35%
16,CCCCOC(=O)c1cnc[nH]c1=O,17%
17,N#Cc1ccccc1[N+](=O)[O-],95% (active)
18,CCCCOC(=O)c1ccc(O)c(OC)c1,-13%

# Same assay, conditions: S. cerevisiae rad50 strain growth inhibition; at 50.0 µM; active compounds read high
row,Compound,growth inhibition
1,C[N+]1=C(/C=C\c2ccc(O)c3ccccc23)C(C)(C)c2ccccc21,40.5%
2,OCC(O)C(O)C(O)C(O)CNCC(O)C(O)C(O)C(O)CO (configuration not stated),5.3% and 10.1% and 19.6%
3,NCC(=O)NC(CO)C(=O)O (configuration not stated),-8.05% and -12.9% and -12.8%
4,Nc1ccc(O)c2ccccc12,85.5% (active)
5,O=C1CCC(Cc2ccc(C(F)(F)F)cc2)C(=O)N1 (configuration not stated),1.65%
6,CCCCCCCCN(CCCCCCCC)Cc1ccc(Br)cc1,99.2% (active)
7,NC(N)=Nc1ccc(Cc2ccc(N=C(N)N)cc2)cc1,-33.2%
8,Nc1ccc(S(=O)(=O)O)c2ccccc12,-17.7% and -12.8% and 15.7%
9,CC(C)N(CC(=O)c1ccc2cc(Cl)c3ccccc3c2c1)C(C)C,99% (active)
10,Cc1c(N2CCCC2)cc2c(c1NC(=O)c1ccccc1Cl)C(C)(C)CC2(C)C,82.8% (active)
11,CC(C)(C)OC(=O)c1ccc(NCC2=C(Br)C(=O)C=CC2=O)cc1,89.8% (active)
12,CSc1ccccc1C(=O)O,-0.25% and -1.5% and -11%
13,CCS(=O)(=O)c1ccc(NC(=O)OC2CCCCCCC2)cc1,95.8% (active)
14,Cc1cc2c(c3c1C(=O)CC3)C(C)(C)CC2(C)C,2.9%
15,OC(c1ccccc1)C(O)c1ccccc1 (configuration not stated),5.85% and 22.8% and 24.1%
16,Cc1ccc(S(=O)(=O)OCC(O)C(O)COS(=O)(=O)c2ccc(C)cc2)cc1 (configuration not stated),35.8% and -13.8% and 12.6%
17,O=C(O)/C=C\c1cc2ccccc2c2ccccc12,98.8% (active)
18,CC[N+](C)(CC)CCC[n+]1c(-c2ccccc2)c2cc(N)ccc2c2ccc(N)cc21,94.6% (active)
19,Cn1nc2c(c(Cl)c1=O)Nc1ccccc1O2,0.85%
20,O=S(=O)(Nc1ccc(Cl)cc1)c1ccccc1,76.5% (active)
21,CC(=O)OC1COC(SC(=N)N)C(OC(C)=O)C1OC(C)=O (configuration not stated),41.4% and 24.4% and 20%
22,N#CCC(=O)N/N=C(/CC1(O)C(=O)Nc2c(Cl)cc(Cl)cc21)c1ccccc1 (configuration not stated),69.4%
23,CCCCOC(=O)c1cnc[nH]c1=O,0.5%
24,COC1OC2COC(c3ccccc3)OC2C(O)C1O (configuration not stated),-23.9% and 17.1% and 20.4%
25,N#Cc1ccccc1[N+](=O)[O-],67.5%
26,CCCCOC(=O)c1ccc(O)c(OC)c1,-19.8%
